# The OligoGym collection
# Molecular target: WFIKKN1
# Assay: pooled miR-30 sensor sort-seq; sequence = guide strand
# Settings: shRNA
# Also: reference of the scale not given here.
row,Sequence,sensor-assay potency score (higher = more potent)
1,TCGGCGTCCATATAGCAGCGGT,-1.4
2,TTGACGCGCTTCTCGCTGGCGG,-0.83
3,TCGTAGGTCTCAAAGCCGCGGG,-1.25
4,AAGAACTTGAGGCCCATCTTGT,-0.385
5,TCATCCTTGAGCACGTCCTCGA,-0.412
6,TCTCTCGCTGGTGACTCTGCTT,-0.761
7,TTGTAGAGCACCAGCTGCCCGA,-1.47

# Molecular target: WIZ
# Assay: as above
# Settings: shRNA
row,Sequence,sensor-assay potency score (higher = more potent)
1,TTCTGCTGTAGGTCATTGGTGT,-0.0622
2,TTTGGAGAAGTTCATCTCCAGG,-1.49
3,TCTTCTTGAGGATCTCTCGCAG,-0.0721
4,AATTCCACCTCACAGAACCTGC,-1.06
5,TTCTCGAAGAACTCGCCGCAGA,-0.9
6,TTTGTTGATGTTCTGCCGCTGG,-0.379
7,TTCTTCTTGAGGATCTCTCGCA,-0.31
8,TTGGCCTTGACCTCTGCTGGGA,-0.479
9,TTCAAATTTGTTGATGTTCTGC,0.0401
10,TTGAGGATCTCTCGCAGTGTGT,-1.29
11,TATTTGTTCAGGCTTCAGCTTC,-1.07
12,TTGACAAGTGATGTCTGGGGGG,-0.32

# Molecular target: WNK4
# Assay: as above
# Settings: shRNA
row,Sequence,sensor-assay potency score (higher = more potent)
1,TCAAACTTGAGGTATCGGCCAT,-0.186
2,TTGAGGTATCGGCCATCGGGGG,-1.54
3,ATTGTCGCACTTGAGATCCCGG,-0.626
4,TTTTCCTCGTACATCTCGGGGG,0.127
5,TAGTTCATCCACACTGGGCTGG,-0.183
6,TTCTGTAGTGTCTGTAGTGTTT,-0.833
7,TTGTTGATCAGAAAGCATCAGA,-0.592
8,TTTCTGTAGTGTCTGTAGTGTT,-0.643
9,TACTTTTCCTCGTACATCTCGG,-0.00694
10,TTTCCTCGTACATCTCGGGGGC,-0.103
11,TTTTCTGTAGTGTCTGTAGTGT,0.147
12,TACACCGTCTTGAAGGAGCCAC,-0.497

# Molecular target: WNT16
# Assay: as above
# Settings: shRNA
row,Sequence,sensor-assay potency score (higher = more potent)
1,TTATCTTCTACACAGTAGTTGG,-1.09
2,TTTCTTATCTTCTACACAGTAG,-0.455
3,TTCTTTACAAAACACTGTCTTT,-0.946
4,TAACAGTTGAAACTGATCTGTG,0.0469
5,TTAACAGTTGAAACTGATCTGT,-0.124
6,AAATCTAGGAACTTTCTGCTGA,0.396
7,TTCTTTGTCACTAAACATCTGT,-0.0723
8,TAAAATATAATAAATATCCAGG,-0.303
9,TTAACTTTTCAACATCTTCTAT,-0.546
